# Inconclusive results are not listed. Where a call stands in place of a potency, no number is given. Activity calls are given as the source filed them. Calls follow the shape of the dose curve; as a rule, active = well fitted inhibition curve with a large enough effect; inconclusive = small, poorly fitted or top-dose-only effect; inactive = flat fitted curve, though single readings scatter.
# Legend:
# Assay in all cases: qHTS profiling for inhibitors of Plasmodium falciparum proliferation (AID 504749); also: nearly all actives have a fitted effect of over 60% in size
# Conditions in all cases: P. falciparum in erythrocytes, SYBR Green DNA, 72 h; series mostly up to 28.7 µM
# JCK = test system: JCK
# Procedure, shortened: (§1)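 Readout was DNA-dye fluorescence from lysed cultures, ex 485/em 535 nm. Parasitized red cells had grown 72 h with compound; data scaled between 0.29 uM artemisinin and DMSO wells and corrected using vehicle-only plates.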
# N140 = test system: N140
# Procedure, shortened: as §1
# P93_24 = test system: P93_24
# Procedure, shortened: as §1
# P94_40 = test system: P94_40
# Procedure, shortened: as §1
# PAD = test system: PAD
# Procedure, shortened: as §1
# PC15 = test system: PC15
# Procedure, shortened: as §1
# PC26 = test system: PC26
# Procedure, shortened: as §1
# PC49 = test system: PC49
# Procedure, shortened: as §1
# SC27B = test system: SC27B
# Procedure, shortened: as §1
# TAB109 = test system: TAB109
# Procedure, shortened: as §1
# Potency is read from the fitted curve at half-maximal effect.
Structure (SMILES),Potency (JCK),Potency (N140),Potency (P93_24),Potency (P94_40),Potency (PAD),Potency (PC15),Potency (PC26),Potency (PC49),Potency (SC27B),Potency (TAB109)
COc1cc(NS(=O)(=O)c2ccc(N)cc2)ncn1,inactive,inactive,inactive,inactive,inactive,inactive,inactive,inactive,inactive,inactive
CCCN(CCC)S(=O)(=O)c1ccc(C(=O)O)cc1,inactive,inactive,inactive,inactive,inactive,inactive,inactive,inactive,inactive,inactive
CC(=O)OC[C@H]1O[C@@H](n2ncc(=O)[nH]c2=O)[C@H](OC(C)=O)[C@@H]1OC(C)=O,inactive,inactive,inactive,inactive,inactive,inactive,inactive,inactive,inactive,inactive
O=C(Nc1ccc([N+](=O)[O-])cc1)Nc1ccc([N+](=O)[O-])cc1,inactive,inactive,inactive,inactive,inactive,inactive,inactive,inactive,inactive,inactive
CC(=O)OCC(=O)[C@H]1CC[C@H]2[C@@H]3CCC4=CC(=O)CC[C@]4(C)[C@H]3CC[C@]12C,inactive,inactive,inactive,inactive,inactive,inactive,inactive,inactive,inactive,inactive
CCOc1ccc(NC(C)=O)cc1,inactive,inactive,inactive,inactive,inactive,inactive,inactive,inactive,inactive,inactive
CCCCCCCCCCCCSCCOCCO,inactive,inactive,inactive,inactive,inactive,inactive,inactive,inactive,inactive,inactive
O=C(O)CCC(=O)Nc1ccc(S(=O)(=O)Nc2nccs2)cc1,inactive,inactive,inactive,inactive,inactive,inactive,inactive,inactive,inactive,inactive
CCCCN=C(N)N=C(N)N,inactive,inactive,inactive,inactive,inactive,inactive,inactive,inactive,inactive,inactive
CC[C@H](c1ccc(O)cc1)[C@@H](CC)c1ccc(O)cc1,inactive,inactive,inactive,inactive,inactive,inactive,inactive,inactive,inactive,inactive
O=C(NCCc1c[nH]c2ccccc12)c1cccnc1,inactive,inactive,inactive,inactive,inactive,inactive,inactive,inactive,inactive,inactive
CCCCCCCCCCCCCCCC(=O)O,inactive,inactive,inactive,inactive,inactive,inactive,inactive,inactive,inactive,inactive
Cl/C(=C\n1cncn1)c1ccc(Cl)cc1Cl,inactive,inactive,inactive,inactive,inactive,inactive,inactive,inactive,inactive,inactive
O=C1C(CCS(=O)c2ccccc2)C(=O)N(c2ccccc2)N1c1ccccc1 (stereo not given),inactive,inactive,inactive,inactive,inactive,inactive,inactive,inactive,inactive,inactive
Nc1nc(N)c(-c2ccccc2)s1,inactive,inactive,inactive,inactive,inactive,inactive,inactive,inactive,inactive,inactive
CC(=O)NO,inactive,inactive,inactive,inactive,inactive,inactive,inactive,inactive,inactive,inactive
CCCCC(CC)COC(=O)c1ccc(N(C)C)cc1 (stereo not given),inactive,inactive,inactive,inactive,inactive,inactive,inactive,inactive,inactive,inactive
Cc1ccccc1OCC(O)CO (stereo not given),inactive,inactive,inactive,inactive,inactive,inactive,inactive,inactive,inactive,inactive
CCOC(=O)c1ccc(N)cc1,inactive,inactive,inactive,inactive,inactive,inactive,inactive,inactive,inactive,inactive
COc1cc(C)nc(-n2nc(C)cc2OC)n1,inactive,inactive,inactive,inactive,inactive,inactive,inactive,inactive,inactive,inactive
CCC1Nc2cc(Cl)c(S(N)(=O)=O)cc2S(=O)(=O)N1 (stereo not given),inactive,inactive,inactive,inactive,inactive,inactive,inactive,inactive,inactive,inactive
Cc1nc(-c2ccc(Cl)cc2)oc1COC(C)(C)C(=O)O,inactive,inactive,inactive,inactive,inactive,inactive,inactive,inactive,inactive,inactive
Nc1ccc(C(=O)NCC(=O)O)cc1,inactive,inactive,inactive,inactive,inactive,inactive,inactive,inactive,inactive,inactive

Structure (SMILES),Potency (JCK),Potency (N140),Potency (P93_24),Potency (P94_40),Potency (PAD),Potency (PC15),Potency (PC26),Potency (PC49),Potency (SC27B),Potency (TAB109)
OC[C@H]1O[C@@H]2O[C@H]3[C@H](O)[C@@H](O)[C@@H](O[C@H]4[C@H](O)[C@@H](O)[C@@H](O[C@H]5[C@H](O)[C@@H](O)[C@@H](O[C@H]6[C@H](O)[C@@H](O)[C@@H](O[C@H]7[C@H](O)[C@@H](O)[C@@H](O[C@H]8[C@H](O)[C@@H](O)[C@@H](O[C@H]1[C@H](O)[C@H]2O)O[C@@H]8CO)O[C@@H]7CO)O[C@@H]6CO)O[C@@H]5CO)O[C@@H]4CO)O[C@@H]3CO,inactive,inactive,inactive,inactive,inactive,inactive,inactive,inactive,inactive,inactive
Cc1cccc(C)c1NC(=O)CN1CCCCCC1,inactive,inactive,inactive,inactive,inactive,inactive,inactive,inactive,inactive,inactive
NCCNC(=O)c1ccc(Cl)cn1,inactive,inactive,inactive,inactive,inactive,inactive,inactive,inactive,inactive,inactive
CCOc1ccccc1C(N)=O,inactive,inactive,inactive,inactive,inactive,inactive,inactive,inactive,inactive,inactive
CN(C)CCC[C@@]1(c2ccc(F)cc2)OCc2cc(C#N)ccc21,inactive,inactive,inactive,inactive,inactive,inactive,inactive,inactive,inactive,inactive
CCCCCCCCCCCCCC(=O)OC(C)C,inactive,inactive,inactive,inactive,inactive,inactive,inactive,inactive,inactive,inactive
COc1cc(C(=O)NCc2ccc(OCCN(C)C)cc2)cc(OC)c1OC,inactive,inactive,inactive,inactive,inactive,inactive,inactive,inactive,inactive,inactive
COc1ccc(/C=N/NC(=O)c2ccncc2)cc1OC,inactive,inactive,inactive,inactive,inactive,inactive,inactive,inactive,inactive,inactive
CC(=O)Nc1ccc(S(=O)(=O)Nc2ccc([N+](=O)[O-])cc2)cc1,inactive,inactive,inactive,inactive,inactive,inactive,inactive,inactive,inactive,inactive
O=C(O)Cc1csc(-c2ccc(Cl)cc2)n1,inactive,inactive,inactive,inactive,inactive,inactive,inactive,inactive,inactive,inactive
Nc1nc(-c2ccccc2)c(Br)c(=O)[nH]1,inactive,inactive,inactive,inactive,inactive,inactive,inactive,inactive,inactive,inactive
O=C(O)CCNC(=O)c1ccccc1,inactive,inactive,inactive,inactive,inactive,inactive,inactive,inactive,inactive,inactive
FC(F)(F)C(F)(F)C(F)(F)C(F)(F)C(F)(F)C(F)(F)C(F)(F)C(F)(F)Br,inactive,inactive,inactive,inactive,inactive,inactive,inactive,inactive,inactive,inactive
O=S(=O)(O)c1ccc(O)cc1,inactive,inactive,inactive,inactive,inactive,inactive,inactive,inactive,inactive,inactive
N#CCC(=O)NN,inactive,inactive,inactive,inactive,inactive,inactive,inactive,inactive,inactive,inactive
NS(=O)(=O)Cc1noc2ccccc12,inactive,inactive,inactive,inactive,inactive,inactive,inactive,inactive,inactive,inactive
CCCCC(CC)COC(=O)/C=C/c1ccc(OC)cc1 (stereo not given),inactive,inactive,inactive,inactive,inactive,inactive,inactive,inactive,inactive,inactive
Cc1ccc(O)c([C@H](CCN(C(C)C)C(C)C)c2ccccc2)c1,7.94 µM (active),2 µM (active),4.47 µM (active),2.24 µM (active),2.82 µM (active),3.16 µM (active),4.78 µM (active),3.16 µM (active),4.47 µM (active),3.55 µM (active)
c1ccc(-c2nc[nH]c2-c2ccccc2)cc1,inactive,inactive,inactive,inactive,inactive,inactive,inactive,inactive,inactive,inactive
COc1ccc(CN(CCN(C)C)c2ncccn2)cc1,inactive,inactive,7.94 µM (active),inactive,inactive,inactive,inactive,inactive,inactive,inactive
CCOC(=O)[C@H](CCc1ccccc1)N[C@@H](C)C(=O)N1[C@H](C(=O)O)C[C@H]2CCCC[C@@H]21,inactive,inactive,inactive,inactive,inactive,inactive,inactive,inactive,inactive,inactive
C=C[C@@]1(C)CC(=O)[C@]2(O)[C@@]3(C)[C@@H](O)CCC(C)(C)[C@@H]3[C@H](O)[C@H](OC(C)=O)[C@@]2(C)O1,inactive,inactive,inactive,inactive,inactive,inactive,inactive,inactive,inactive,inactive

# Source: PubChem BioAssay (NCATS)
